Calls of active or inactive are those of the source.
Tests used:
[1] = test system: Plasmodium falciparum Sir2 (PF13_0152, Sir2A); test: Plasmodium falciparum Sir2A binding compounds – biochemical, small-molecule microarray, 635 nm fluorescence, primary screen (AID 1098); conditions: fluorescence 635 nm, higher = more signal;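 also: score merges spot fluorescence intensity with its signal-to-noise ratio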
[2] = probe aDKK1 binding to arrayed compounds – biochemical, biotinylated probe, 635/667 nm fluorescence, primary screen (AID 1099); conditions: small-molecule microarray, higher = more signal;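 also: score merges 667nm spot fluorescence with signal to noise across triplicate slides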
[3] = probe aCHRDL2 binding to arrayed compounds – biochemical, biotinylated probe, 635/667 nm fluorescence, primary screen (AID 1100); conditions: small-molecule microarray, higher = more signal
[4] = change in splice reporter luminescence, either direction, cell-based, HEK293, spliceosome inhibition project, primary screen (AID 1101); conditions: HEK293 splicing luciferase reporter, 24 h, higher = more signal, called active from +8 up or from −8 down;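 also: HEK293 cells carrying a splicing-competent luciferase reporter gene; test concentration not given here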
[5] = target: Fibroblast growth factor 10 (Homo sapiens) (UniProt O15520); test: compounds binding fibroblast growth factor 10 – biochemical, small-molecule microarray, 635 nm fluorescence, primary screen (AID 1102); conditions: FGF10 binding, fluorescence 635 nm, higher = more signal
Sequence of Fibroblast growth factor 10 (Homo sapiens) (O15520 whole entry, looked up): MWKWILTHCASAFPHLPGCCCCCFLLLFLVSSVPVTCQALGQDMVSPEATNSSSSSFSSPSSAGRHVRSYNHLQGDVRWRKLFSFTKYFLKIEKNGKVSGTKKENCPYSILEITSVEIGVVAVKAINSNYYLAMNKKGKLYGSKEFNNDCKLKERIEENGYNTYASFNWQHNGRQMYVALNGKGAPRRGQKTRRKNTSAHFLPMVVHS

[6] = test system: glycogen synthase kinase-3 (GSK3A per assay name; protocol says GSK3B); test: compounds binding glycogen synthase kinase-3 – biochemical, small-molecule microarray, 635 nm fluorescence, GSK3A, primary screen (AID 1103); conditions: fluorescence 635 nm, higher = more signal; also: the record names both GSK3A and GSK3B
[7] = target: Epidermal growth factor receptor (Homo sapiens) (UniProt P00533); test: compounds binding epidermal growth factor receptor – biochemical, small-molecule microarray, 635 nm fluorescence, primary screen (AID 1104); conditions: EGFR binding, higher = more signal;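 also: score merges 667 nm emission intensity with spot signal to noise over triplicate slides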
Sequence of Epidermal growth factor receptor (Homo sapiens) (P00533 whole entry, looked up): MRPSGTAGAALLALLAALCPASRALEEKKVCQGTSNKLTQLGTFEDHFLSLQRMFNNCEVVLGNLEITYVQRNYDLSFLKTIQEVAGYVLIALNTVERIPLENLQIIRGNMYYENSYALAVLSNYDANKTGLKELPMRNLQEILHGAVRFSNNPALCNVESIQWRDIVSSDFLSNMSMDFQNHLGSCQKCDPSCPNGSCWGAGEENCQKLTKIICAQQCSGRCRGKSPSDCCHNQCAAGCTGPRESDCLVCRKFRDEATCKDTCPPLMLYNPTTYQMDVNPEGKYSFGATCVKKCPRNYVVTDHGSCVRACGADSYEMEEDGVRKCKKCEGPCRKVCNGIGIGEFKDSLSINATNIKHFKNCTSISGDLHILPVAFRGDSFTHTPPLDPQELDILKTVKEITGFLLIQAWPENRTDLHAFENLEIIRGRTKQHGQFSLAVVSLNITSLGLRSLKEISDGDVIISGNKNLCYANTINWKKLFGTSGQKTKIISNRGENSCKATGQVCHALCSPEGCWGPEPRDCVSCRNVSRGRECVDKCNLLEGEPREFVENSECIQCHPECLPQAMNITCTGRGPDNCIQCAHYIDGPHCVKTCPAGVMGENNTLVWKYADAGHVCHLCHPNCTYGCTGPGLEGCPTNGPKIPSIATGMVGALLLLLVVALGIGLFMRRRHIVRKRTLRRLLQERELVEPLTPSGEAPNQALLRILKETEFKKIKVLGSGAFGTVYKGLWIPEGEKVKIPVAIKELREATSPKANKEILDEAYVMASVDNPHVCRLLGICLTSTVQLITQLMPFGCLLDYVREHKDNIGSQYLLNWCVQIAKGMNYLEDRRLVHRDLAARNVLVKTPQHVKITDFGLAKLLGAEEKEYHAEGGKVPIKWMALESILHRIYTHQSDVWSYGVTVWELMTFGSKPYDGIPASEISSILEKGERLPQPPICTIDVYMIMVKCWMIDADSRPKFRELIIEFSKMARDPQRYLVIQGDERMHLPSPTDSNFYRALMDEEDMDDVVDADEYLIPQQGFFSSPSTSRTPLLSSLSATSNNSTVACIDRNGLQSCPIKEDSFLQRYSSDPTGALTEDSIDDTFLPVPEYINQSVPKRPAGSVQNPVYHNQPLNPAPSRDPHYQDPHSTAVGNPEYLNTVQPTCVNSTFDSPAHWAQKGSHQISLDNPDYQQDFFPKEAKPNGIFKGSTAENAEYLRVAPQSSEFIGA

[8] = target: Follistatin-related protein 3 (Homo sapiens) (UniProt O95633); test: compounds binding follistatin-related protein 3 – biochemical, small-molecule microarray, 635 nm fluorescence, primary screen (AID 1105); conditions: FSTL3 binding, higher = more signal;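 also: score merges emission near 667 nm and signal to noise per printed spot across three slides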
Sequence of Follistatin-related protein 3 (Homo sapiens) (O95633 whole entry, looked up): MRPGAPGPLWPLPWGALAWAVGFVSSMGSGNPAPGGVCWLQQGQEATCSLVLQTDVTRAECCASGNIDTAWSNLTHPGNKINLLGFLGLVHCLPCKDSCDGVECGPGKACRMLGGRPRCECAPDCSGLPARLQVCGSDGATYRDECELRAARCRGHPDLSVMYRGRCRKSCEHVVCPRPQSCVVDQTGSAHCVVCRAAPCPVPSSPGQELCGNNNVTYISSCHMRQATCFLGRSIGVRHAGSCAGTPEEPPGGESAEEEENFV

[9] = target: Dickkopf-related protein 1 (Homo sapiens) (UniProt O94907); test: small molecules binding DKK1 protein – biochemical, small-molecule microarray, 635 nm fluorescence scan, primary screen (AID 1106); conditions: higher = more signal;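 also: score merges emission near 667 nm with signal to noise over three replicate slides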
Sequence of Dickkopf-related protein 1 (Homo sapiens) (O94907 whole entry, looked up): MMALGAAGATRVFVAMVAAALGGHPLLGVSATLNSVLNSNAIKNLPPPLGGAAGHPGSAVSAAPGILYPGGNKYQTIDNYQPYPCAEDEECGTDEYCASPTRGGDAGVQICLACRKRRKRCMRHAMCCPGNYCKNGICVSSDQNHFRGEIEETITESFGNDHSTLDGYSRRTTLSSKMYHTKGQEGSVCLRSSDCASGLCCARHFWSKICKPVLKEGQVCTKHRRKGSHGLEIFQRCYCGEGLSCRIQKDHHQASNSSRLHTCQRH

[10] = test system: Inhibin beta A chain (activin A); test: small molecules binding activin A – biochemical, small-molecule microarray, 635 nm fluorescence scan, primary screen (AID 1107); conditions: INHBA, higher = more signal;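 also: mouse activin A protein probed at 4.33 µg/mL on printed slides; score merges bound-protein fluorescence near 667 nm with spot signal-to-noise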
[11] = test system: Human papillomavirus type 1a protein E7 (residues 44-93); test: small molecules binding HPV E7 44-93 – biochemical, small-molecule microarray, residues 44-93, 635 nm fluorescence, primary screen (AID 1108); conditions: fluorescence 635 nm, higher = more signal;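 also: E7 fragment applied at 1 µg/mL in TBST for 1 h at 4 C; score combines spot fluorescence with its signal to noise ratio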
[12] = hepatitis C replication reporter changes, two-sided – Huh7 cells, luciferase reporter, HCV replication inhibitor project, primary screen (AID 1109); conditions: Huh7 HCV replicon luciferase reporter, 48 h; higher = more signal;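 also: huh7 hepatoma cells harbouring a luciferase neomycin HCV replicon reporter; luciferase luminescence as measure of HCV replicon replication; test concentration not given here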
[13] = target: Left-right determination factor 2 (Homo sapiens) (UniProt O00292); test: small molecules binding LEFTY2 protein – biochemical, small-molecule microarray, 635 nm fluorescence scan, primary screen (AID 1110); conditions: higher = more signal
Sequence of Left-right determination factor 2 (Homo sapiens) (O00292 whole entry, looked up): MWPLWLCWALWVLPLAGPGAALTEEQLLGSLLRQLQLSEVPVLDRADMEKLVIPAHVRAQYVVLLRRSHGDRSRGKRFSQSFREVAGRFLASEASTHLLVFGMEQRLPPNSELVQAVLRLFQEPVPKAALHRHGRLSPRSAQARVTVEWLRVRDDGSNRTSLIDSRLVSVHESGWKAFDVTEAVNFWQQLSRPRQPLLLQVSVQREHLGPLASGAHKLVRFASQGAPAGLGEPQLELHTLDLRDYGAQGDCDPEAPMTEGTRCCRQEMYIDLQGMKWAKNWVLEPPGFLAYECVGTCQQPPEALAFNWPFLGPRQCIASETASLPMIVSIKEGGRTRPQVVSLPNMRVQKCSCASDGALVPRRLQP

[14] = target: Calmodulin-1 (Homo sapiens) (UniProt P0DP23); test: small molecules binding calmodulin-1 with EGTA – biochemical, small-molecule microarray, Cy5-labelled CALM1, profiling panel (AID 1111); conditions: Cy5-CALM1 binding fluorescence, higher = more signal;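 also: labelled calmodulin applied in Tris saline Tween buffer holding calcium plus EGTA and DTT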
[15] = target: Calmodulin-1 (Homo sapiens) (UniProt P0DP23); test: small molecules binding Ca-loaded calmodulin-1 – biochemical, small-molecule microarray, Cy5-labelled CALM1, plus calcium, artefact control for SMM control-protein annotation, profiling panel (AID 1112); conditions: Cy5-CALM1 binding fluorescence, higher = more signal;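 also: score merges spot fluorescence with signal to noise from triplicate slides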
[16] = probe aWnt5a binding to arrayed compounds – biochemical, biotinylated probe, 635/667 nm fluorescence, primary screen (AID 1113); conditions: small-molecule microarray, higher = more signal;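 also: score merges 667 nm fluorescence intensity with signal-to-noise per printed feature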
[17] = probe aShh binding to arrayed compounds – biochemical, biotinylated probe, 635/667 nm fluorescence, primary screen (AID 1114); conditions: small-molecule microarray, higher = more signal;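 also: probe is biotin-labelled aShh protein from a stem cell growth factor screen; measures binding of labelled protein to compounds printed on the slide; score merges feature fluorescence at 667 nm with signal-to-noise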
[18] = probe aNog binding to arrayed compounds – biochemical, biotinylated probe, 635/667 nm fluorescence, primary screen (AID 1115); conditions: small-molecule microarray, higher = more signal;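 also: probe is biotinylated aNog protein used at 0.15 µg/mL for 1 h at 4 C; z-score combines 667 nm fluorescence of each spot with its signal to noise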
[19] = target: Torsin-1A-interacting protein 1 (Homo sapiens) (UniProt Q5JTV8); test: compound microarray binding of lysate hLAP1 – cell lysate, small-molecule microarray, COS7 lysate, 635/667 nm fluorescence, primary screen (AID 1116); conditions: 635 nm fluorescence, higher = more signal
Sequence of Torsin-1A-interacting protein 1 (Homo sapiens) (Q5JTV8 whole entry, looked up): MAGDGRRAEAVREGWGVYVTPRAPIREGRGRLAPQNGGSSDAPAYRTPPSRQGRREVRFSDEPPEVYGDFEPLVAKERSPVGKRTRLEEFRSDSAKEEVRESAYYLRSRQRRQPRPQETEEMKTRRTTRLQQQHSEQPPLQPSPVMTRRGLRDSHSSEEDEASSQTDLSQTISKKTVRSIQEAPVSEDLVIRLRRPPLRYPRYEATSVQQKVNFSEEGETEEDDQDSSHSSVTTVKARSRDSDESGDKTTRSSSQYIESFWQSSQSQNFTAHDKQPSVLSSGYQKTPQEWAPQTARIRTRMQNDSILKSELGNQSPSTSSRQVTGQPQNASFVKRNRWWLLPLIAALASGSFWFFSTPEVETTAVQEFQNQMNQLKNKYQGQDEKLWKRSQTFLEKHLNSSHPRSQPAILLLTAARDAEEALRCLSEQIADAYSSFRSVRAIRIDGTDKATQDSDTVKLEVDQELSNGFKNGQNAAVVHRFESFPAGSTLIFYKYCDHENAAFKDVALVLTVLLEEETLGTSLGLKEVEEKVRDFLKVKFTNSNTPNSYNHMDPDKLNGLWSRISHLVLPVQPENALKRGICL

[20] = target: Alpha-bungarotoxin (Bungarus multicinctus) (UniProt P60615); test: compounds binding labelled alpha-BTX control protein – biochemical, small-molecule microarray, Alexa647 label, 635/667 nm fluorescence, artefact control for SMM control protein annotation, profiling panel (AID 1117); conditions: alpha-BTX-A647 binding fluorescence, higher = more signal
Sequence of Alpha-bungarotoxin (Bungarus multicinctus) (P60615 whole entry, looked up): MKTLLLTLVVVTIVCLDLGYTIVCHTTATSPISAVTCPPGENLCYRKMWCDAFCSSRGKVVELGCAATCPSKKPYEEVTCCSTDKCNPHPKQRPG

| SMILES | composite z-score [1] | composite z-score [2] | composite z-score [3] | z-score [4] | composite z-score [5] | composite z-score [6] | composite z-score [7] | composite z-score [8] | composite z-score [9] | composite z-score [10] | composite z-score [11] | z-score [12] | composite z-score [13] | composite z-score [14] | composite z-score [15] | composite z-score [16] | composite z-score [17] | composite z-score [18] | composite z-score [19] | composite z-score [20] |
| --- | --- | --- | --- | --- | --- | --- | --- | --- | --- | --- | --- | --- | --- | --- | --- | --- | --- | --- | --- | --- |
| COC(=O)CC=C[C@@H](C)[C@@H](C=NOC(C)CN1CCCc2nc(C)c(C)cc21)OC (stereo not given in full) | 0.465 | -0.0071 | -0.472 | 0.404 (inactive) | 0.407 | 0.522 | 0.538 | 0.406 | 0.866 | -0.0511 | 0.633 | -0.256 | 0.517 | 0.539 | -0.733 | 0.133 | -0.223 | -0.291 | 0.106 | 1.43 |
| COC(=O)[C@H](C)NC(=O)CCC1CC(OC(=O)NCc2ccc3c(c2)OCO3)CC2(CCCC(COC(=O)NCCc3ccccc3OC)O2)O1 (stereo not given in full) | 0.417 | -0.037 | -0.24 | -0.293 (inactive) | 0.0774 | 0.0268 | -0.102 | -0.108 | -0.253 | -0.28 | 0.776 | -0.941 | 0.0048 | -0.173 | 0.351 | -0.219 | -0.206 | -0.0653 | 0.561 | 0.253 |
| CSCC[C@@H]1NC(=O)CC=C[C@@H](C)COC(=O)[C@@H](C)COC1=O | -0.0958 | -0.417 | -0.816 | -0.0857 (inactive) | -0.0586 | 0.812 | 0.0541 | -0.149 | -0.18 | 0.705 | -2.17 | 0.371 | 0.294 | -1.31 | -1.61 | -0.197 | -0.366 | -0.15 | 0.574 | -2.23 |
| CCOC(=O)[C@H](CC(C)C)NC(=O)CCC1CC(OC(=O)NCCc2ccc(F)cc2)CC2(CCCC(COC(=O)NCCc3ccc(Cl)cc3)O2)O1 (stereo not given in full) | 0.654 | -0.26 | -0.681 | 0.0483 (inactive) | 0.675 | 0.46 | 0.517 | 0.79 | 0.483 | -1.71 | 0.585 | -1.19 | 0.839 | -0.222 | -0.0499 | -0.0044 | -0.156 | -0.45 | 0.456 | 1.02 |
| CC(CCN1CCc2nc(-c3ccccc3)c(-c3ccccc3)cc2C1)=NOC[C@@H](O)COCc1ccco1 | 0.752 | -0.131 | -0.614 | 0.0302 (inactive) | 0.52 | 0.814 | 0.377 | 0.776 | 1.08 | 1.48 | 0.58 | -1.11 | 0.718 | -0.216 | -0.625 | -0.0346 | 0.0048 | -0.0524 | 0.323 | 0.365 |
| COc1ccc(O[C@H]2C=C[C@@H](c3ccccc3)O[C@@H]2CON=C(C)CCC(=O)OC[C@H]2O[C@H](c3ccccc3)C=C[C@@H]2Oc2ccc(OC)cc2)cc1 | 0.0844 | -0.252 | 0.2 | 0.114 (inactive) | -1.19 | -1.59 | -1.63 | -1.25 | -0.591 | 0.95 | -1.52 | -1.15 | -1.08 | -0.63 | -0.702 | -0.176 | -0.276 | 0.646 | -1.17 | -0.792 |
| CC(CCN1CCCCc2nc(C)c(C)cc21)=NO[C@@H](C)c1cn([C@H](CO)Cc2ccccc2)nn1 | 0.683 | -0.217 | -0.46 | 0.16 (inactive) | 0.0253 | 0.54 | 0.593 | 0.902 | 1.17 | 0.788 | 0.271 | -0.507 | 0.813 | 0.404 | -0.0345 | -0.152 | -0.117 | -0.397 | 0.691 | 0.414 |
| COc1cccc([C@H]2Oc3ccc(OC)cc3C(=NOC[C@@H](C)[C@H](OCc3ccccc3)C(C)C)[C@@H]2O)c1 | -0.0088 | 0.197 | 0.101 | -0.171 (inactive) | 0.325 | 0.332 | -0.168 | 0.242 | 0.304 | 0.0185 | 0.274 | -2.55 | 0.476 | -0.0749 | 0.619 | -0.206 | -0.0858 | 0.2 | 0.251 | 0.452 |

Reference: PubChem BioAssay
